Measured values: PubChem BioAssay (NCI)
The panel holds about 83,000 compounds, 20% with a hit somewhere; the sample as a whole holds those more often.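 Interpretation: 100, growth as untreated; towards 0, rising growth inhibition; 0, no net growth; 0 to -100, cell death. Compounds scoring below 10 were considered active.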 Values without a mark were called inactive. Activity calls are given as the source filed them.

Test system: HCT-116 colon
Assay: NCI-60 one-dose screen, 48 h (100 = growth as untreated, 0 = no growth, -100 = all killed)
Conditions: 10 µM unless noted

Q: With `Cc1ccc2c(c1)c(Sc1ccc(C(=O)NO)cc1)c1n2CN(C)CC1` as the compound, how does the growth read?
A: The growth was -11.2% (active).

Q: `O=C1NC(=S)S/C1=C\c1cccc([N+](=O)[O-])c1` was tested. Which growth did it give?
A: The growth was 93.2%.

Q: `CCCN(CCC)c1ccc(/C=C/c2ccc3cc(OCC)ccc3n2)cc1` was tested. Which growth did it give?
A: Its growth is 70.4%.

Q: With `Clc1ccc(C2=NN(c3ccccc3)[C@H](c3cn(-c4ccccc4)nc3-c3ccccc3)C2)cc1` as the compound, how does the growth read?
A: The growth was 90%.

Q: For `COc1cc(C(=O)/C=C/c2c(-c3cccs3)nc3sccn23)cc(OC)c1OC`, which growth is on record?
A: Its growth is -14.3% (active).

Q: For `CCOC(=O)C1=C(C)N2C(=NC3=C(CCCC/C3=C\c3cc(OC)c(OC)c(OC)c3)C2c2cc(OC)c(OC)c(OC)c2)S1` (stereo not drawn), which growth is on record?
A: Its growth is 68%.

Q: For `CN1CCN(c2nc(-c3ccncc3)nc3sc4c(c23)CCCCCC4)CC1`, which growth is on record?
A: Its growth is 56.5%.

Q: Which growth does the source give for `COc1ccc(-n2ncc3c4nc(OC)c(S(=O)(=O)c5ccccc5)cc4ccc32)cc1` here?
A: Its growth is 59.7%.

Q: How did the growth turn out when `COc1ccc(C2CC(c3cc(OC)c(OC)c(OC)c3)=NN2c2ccc(S(N)(=O)=O)cc2)cc1` (stereo not drawn) was run?
A: Its growth is 48.2%.

Q: How did the growth turn out when `Cc1nn(CC(=O)O)c2c1C(=O)CC(C)(C)C2` was run?
A: Its growth is 92.3%.

Q: `O=C1C(Br)=C(c2ccccc2)C(=O)C(Br)=C1c1ccccc1` was tested. Which growth did it give?
A: The growth was 90.3%.

Q: With `Cc1ccc(C)c2c1sc1nc3nc4sc5ccccc5n4c(=N)c3c(=O)n12` as the compound, how does the growth read?
A: The growth was 91.6%.

Q: `Nc1cc(Br)c(-c2nnc(CCC(=O)c3nc4ccccc4[nH]3)o2)c(Br)c1` was tested. Which growth did it give?
A: Its growth is 53.3%.

Q: Which growth does the source give for `COc1ccc(Nc2nc(NCCNc3ccnc4cc(Cl)ccc34)nc(N3CCOCC3)n2)cc1` here?
A: Its growth is 41.8%.

Q: With `Cc1nc2cc(Nc3nc(N4CCOCC4)nc(N4CCN(C)CC4)n3)ccc2n1Cc1ccccc1` as the compound, how does the growth read?
A: Its growth is 98.2%.

Q: `COc1ccc(-c2nc3sc(C)cn3c2/C=C/C(=O)c2cc(OC)c(OC)c(OC)c2)cc1` was tested. Which growth did it give?
A: Its growth is 42.1%.

Q: `O=[N+]([O-])c1ccc(O)c2ncccc12` was tested. Which growth did it give?
A: The growth was 17.1%.

Q: `CC1(C)N=C(N)N=C(N)N1c1cccc(/C=C/C=C/c2cccc([N+](=O)[O-])c2)c1` was tested. Which growth did it give?
A: Its growth is 24.7%.

Q: Which growth does the source give for `O=c1nc(NO)[nH]c(=O)n1Cc1ccccc1` here?
A: The growth was 105%.

Q: `C[C@@H](Oc1cc(-c2cnn(C3CC4(CCNCC4)C3)c2)cnc1N)c1c(F)ccc(Cl)c1Cl` was tested. Which growth did it give?
A: The growth was -22.5% (active).

Q: How did the growth turn out when `C=CC(=O)N1CC2(CC(n3nc(-c4ccc(Oc5ccccc5)cc4)c4c(N)ncnc43)C2)C1` was run?
A: Its growth is 45.4%.

Q: For `COc1ccc(OC)c(C2C(C#N)=C(N)Oc3cc(O)ccc32)c1` (stereo not drawn), which growth is on record?
A: The growth was 96.3%.

Q: With `CC(C)(C)[Si](C)(C)OC1[C@@H](O[Si](C)(C)C(C)(C)C)[C@@H](CNC(=O)NC(=O)C(F)(F)F)O[C@H]1n1cnc2c(NC(=O)Nc3ccccc3)ncnc21` (stereo partly drawn) as the compound, how does the growth read?
A: Its growth is 57.2%.

Q: `Nc1nc(N)c(N=Nc2c(Br)cc(S(N)(=O)=O)cc2Br)c(N)n1` was tested. Which growth did it give?
A: The growth was 103%.

Q: How did the growth turn out when `O=C(NCc1cccnc1)c1ccc([N+](=O)[O-])o1` was run?
A: The growth was -4.08% (active).

Q: With `Cn1c(=O)c2c(-c3ccccc3F)n(-c3ccc4c(c3)OCO4)cc2n(C)c1=O` as the compound, how does the growth read?
A: The growth was 85.8%.

Q: How did the growth turn out when `Nc1nc2c(s1)CCc1c-2c(Br)n(Cc2ccccc2)c1Br` was run?
A: The growth was 23.5%.

Q: With `CN1CCc2c(c3ccccc3c3ccccc23)C1` as the compound, how does the growth read?
A: Its growth is 16.9%.

Q: For `COc1cccc(C2C3=C(COC3=O)N(CCO)c3cc4c(cc32)CCC4)c1` (stereo not drawn), which growth is on record?
A: Its growth is -9.32% (active).

Q: For `O=C(Nc1ccc(F)cc1)c1ccc(C(=O)Nc2ccc(F)cc2)cc1`, which growth is on record?
A: Its growth is 96.2%.

Q: For `Cc1cc(O)cc2c1[C@H]1CC[C@]3(C)[C@@H](O)CC[C@H]3[C@@H]1C=C2`, which growth is on record?
A: Its growth is 86.6%.

Q: Which growth does the source give for `C[C@@H](Oc1cc(-c2cnn(C3CC4(CCCNC4)C3)c2)cnc1N)c1c(Cl)ccc(F)c1Cl` (stereo partly drawn) here?
A: Its growth is -11.8% (active).

Q: `Clc1ccc(Nc2nc(Nc3ccccc3)nc(Nc3ccc(-c4cc(-c5ccc(Cl)cc5)on4)cc3)n2)cc1` was tested. Which growth did it give?
A: Its growth is 27.4%.

Q: How did the growth turn out when `Cc1nc(-c2ccccc2)cc2c(O)c(C(=O)N/N=C/Cc3ccccc3)[nH]c(=O)c12` was run?
A: The growth was 101%.

Test system: HCC-2998 colon
Assay: as above
Conditions: 10 µM unless noted

Q: For `Cc1ccc2c(c1)c(Sc1ccc(C(=O)NO)cc1)c1n2CN(C)CC1`, which growth is on record?
A: The growth was 14.9%.

Q: With `O=C1NC(=S)S/C1=C\c1cccc([N+](=O)[O-])c1` as the compound, how does the growth read?
A: Its growth is 87.4%.

Q: With `CCCN(CCC)c1ccc(/C=C/c2ccc3cc(OCC)ccc3n2)cc1` as the compound, how does the growth read?
A: Its growth is 94.4%.

Q: How did the growth turn out when `Clc1ccc(C2=NN(c3ccccc3)[C@H](c3cn(-c4ccccc4)nc3-c3ccccc3)C2)cc1` was run?
A: Its growth is 103%.

Q: For `COc1cc(C(=O)/C=C/c2c(-c3cccs3)nc3sccn23)cc(OC)c1OC`, which growth is on record?
A: Its growth is -11.9% (active).

Q: With `CCOC(=O)C1=C(C)N2C(=NC3=C(CCCC/C3=C\c3cc(OC)c(OC)c(OC)c3)C2c2cc(OC)c(OC)c(OC)c2)S1` (stereo not drawn) as the compound, how does the growth read?
A: The growth was 85%.

Q: With `CN1CCN(c2nc(-c3ccncc3)nc3sc4c(c23)CCCCCC4)CC1` as the compound, how does the growth read?
A: The growth was 37.4%.

Q: Which growth does the source give for `COc1ccc(-n2ncc3c4nc(OC)c(S(=O)(=O)c5ccccc5)cc4ccc32)cc1` here?
A: The growth was 96.7%.

Q: Which growth does the source give for `COc1ccc(C2CC(c3cc(OC)c(OC)c(OC)c3)=NN2c2ccc(S(N)(=O)=O)cc2)cc1` (stereo not drawn) here?
A: Its growth is 79.7%.

Q: How did the growth turn out when `Cc1nn(CC(=O)O)c2c1C(=O)CC(C)(C)C2` was run?
A: Its growth is 98.9%.

Q: For `O=C1C(Br)=C(c2ccccc2)C(=O)C(Br)=C1c1ccccc1`, which growth is on record?
A: The growth was 98.2%.

Q: With `Cc1ccc(C)c2c1sc1nc3nc4sc5ccccc5n4c(=N)c3c(=O)n12` as the compound, how does the growth read?
A: The growth was 94.6%.

Q: With `Nc1cc(Br)c(-c2nnc(CCC(=O)c3nc4ccccc4[nH]3)o2)c(Br)c1` as the compound, how does the growth read?
A: Its growth is 78%.

Q: For `COc1ccc(Nc2nc(NCCNc3ccnc4cc(Cl)ccc34)nc(N3CCOCC3)n2)cc1`, which growth is on record?
A: Its growth is 0.682% (active).

Q: Which growth does the source give for `Cc1nc2cc(Nc3nc(N4CCOCC4)nc(N4CCN(C)CC4)n3)ccc2n1Cc1ccccc1` here?
A: Its growth is 113%.

Q: For `COc1ccc(-c2nc3sc(C)cn3c2/C=C/C(=O)c2cc(OC)c(OC)c(OC)c2)cc1`, which growth is on record?
A: Its growth is 69.3%.

Q: Which growth does the source give for `O=[N+]([O-])c1ccc(O)c2ncccc12` here?
A: The growth was 51.6%.

Q: With `CC1(C)N=C(N)N=C(N)N1c1cccc(/C=C/C=C/c2cccc([N+](=O)[O-])c2)c1` as the compound, how does the growth read?
A: Its growth is 45.1%.

Q: Which growth does the source give for `O=c1nc(NO)[nH]c(=O)n1Cc1ccccc1` here?
A: The growth was 106%.

Q: `C[C@@H](Oc1cc(-c2cnn(C3CC4(CCNCC4)C3)c2)cnc1N)c1c(F)ccc(Cl)c1Cl` was tested. Which growth did it give?
A: The growth was 6.25% (active).

Q: How did the growth turn out when `C=CC(=O)N1CC2(CC(n3nc(-c4ccc(Oc5ccccc5)cc4)c4c(N)ncnc43)C2)C1` was run?
A: The growth was 64.9%.

Q: Which growth does the source give for `COc1ccc(OC)c(C2C(C#N)=C(N)Oc3cc(O)ccc32)c1` (stereo not drawn) here?
A: The growth was 109%.

Q: For `CC(C)(C)[Si](C)(C)OC1[C@@H](O[Si](C)(C)C(C)(C)C)[C@@H](CNC(=O)NC(=O)C(F)(F)F)O[C@H]1n1cnc2c(NC(=O)Nc3ccccc3)ncnc21` (stereo partly drawn), which growth is on record?
A: The growth was 79.3%.

Q: With `Nc1nc(N)c(N=Nc2c(Br)cc(S(N)(=O)=O)cc2Br)c(N)n1` as the compound, how does the growth read?
A: Its growth is 100%.

Q: How did the growth turn out when `O=C(NCc1cccnc1)c1ccc([N+](=O)[O-])o1` was run?
A: Its growth is -97.6% (active).

Q: Which growth does the source give for `Cn1c(=O)c2c(-c3ccccc3F)n(-c3ccc4c(c3)OCO4)cc2n(C)c1=O` here?
A: The growth was 92.2%.

Q: How did the growth turn out when `Nc1nc2c(s1)CCc1c-2c(Br)n(Cc2ccccc2)c1Br` was run?
A: Its growth is 102%.

Q: For `CN1CCc2c(c3ccccc3c3ccccc23)C1`, which growth is on record?
A: The growth was 70%.

Q: How did the growth turn out when `COc1cccc(C2C3=C(COC3=O)N(CCO)c3cc4c(cc32)CCC4)c1` (stereo not drawn) was run?
A: The growth was -20.6% (active).

Q: With `O=C(Nc1ccc(F)cc1)c1ccc(C(=O)Nc2ccc(F)cc2)cc1` as the compound, how does the growth read?
A: The growth was 111%.

Q: With `Cc1cc(O)cc2c1[C@H]1CC[C@]3(C)[C@@H](O)CC[C@H]3[C@@H]1C=C2` as the compound, how does the growth read?
A: The growth was 48.4%.

Q: Which growth does the source give for `C[C@@H](Oc1cc(-c2cnn(C3CC4(CCCNC4)C3)c2)cnc1N)c1c(Cl)ccc(F)c1Cl` (stereo partly drawn) here?
A: The growth was 15.3%.

Q: Which growth does the source give for `Clc1ccc(Nc2nc(Nc3ccccc3)nc(Nc3ccc(-c4cc(-c5ccc(Cl)cc5)on4)cc3)n2)cc1` here?
A: Its growth is 56.4%.

Q: `Cc1nc(-c2ccccc2)cc2c(O)c(C(=O)N/N=C/Cc3ccccc3)[nH]c(=O)c12` was tested. Which growth did it give?
A: The growth was 95.4%.
